The list is not random: actives were taken first. Their share in the collection is about 19%.
ELG1 DNA repair: ELG1-dependent DNA repair inhibition. actives 2.3% (n = 330,000). HEK293T ELG1-luciferase reporter, luminescence, 16 h; DNA damage induced by 5-fluorouridine. Potency, µM (titrated, usually from 46.1 µM), inactives show at the top dose activity change, negative = inhibition, hits mostly inhibitors; further: potency means the concentration at half of the fitted maximal effect; nearly all actives have a fitted effect of over 55% in size
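HEK293T cells expressing luciferase-tagged ELG1 (2,000/well) received 5-Fluorouridine plus compound or DMSO for 16 hr at 37 °C. Luciferase was read by ONE-Glo luminescence after 30 min at room temperature.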
IL-1B inflam inh: inflammasome signaling inhibition, IL-1 beta readout; THP-1 LPS/ATP IL-1B secretion, AlphaLISA, 16 h; active compounds read low; activity change, % at 57.5 µM; actives 4.7% (n = 360,000); in the data active means activity change below about -50%; inconclusive means mostly about -30% to -49%
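Secreted IL-1B measured by AlphaLISA bead assay after 16 h compound exposure of THP-1 cells; compounds (final up to 57.5 uM) added 1 h before LPS (250 ng/mL) and ATP (1.25 mM) stimulation; lower signal means less secretion.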
HT1080-NT tox: kills 2HG-producing HT-1080-NT fibrosarcoma cells; HT-1080-NT fibrosarcoma viability, CellTiter-Glo ATP luminescence, 48 h; Potency, µM (series often up to 46.1 µM), inactives show at the top dose activity, negative = less viability, actives largely listed as cytotoxic; actives 1.6% (n = 360,000);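 further: NT is the 2HG producing partner of a matched IDH1 knockdown line; potency means the concentration at half of the fitted maximal effect; 0% = DMSO-treated cells and -100% = media-only wells without cells; nearly all actives have a fitted effect of over 55% in size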
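Viability by CellTiter-Glo luminescence after 48 h compound exposure at 37C of HT-1080-NT cells (750/well, RPMI, 5% FBS). % activity scaled between DMSO wells and medium-only wells, then curve-fitted and categorized by curve class.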
DT40 TDP1 no CPT: qHTS for Inhibitors of human tyrosyl-DNA phosphodiesterase 1 (TDP1): qHTS in cells in absence of CPT; DT40 Tdp1-/- hTDP1 cells, no CPT, ATP luminescence, 48 h; Potency, µM (top dose mostly 46.2 µM), for the others: at the top dose activity change, negative = growth inhibition, usual class: inhibitors; actives 15% (n = 420,000); further: potency means the concentration at half of the fitted maximal effect; nearly all actives have a fitted effect of over 55% in size
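DT40 Tdp1-/-;hTDP1 cells, no CPT (DMSO vehicle only), 400 cells/well; compounds pin-transferred; ≥48 hr, 37 °C; CellTiter-Glo 30 min RT dark, luminescence read.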
HT1080 IDH1KD tx: toxicity to HT-1080 IDH1 knockdown cells (counter line). HT-1080 IDH1 knockdown viability, ATP luminescence, 48 h. actives 2% (n = 360,000). AID 686971. Potency, µM (doses to about 46.1 µM), inactives show at the top dose activity, negative = toxicity, usual class: cytotoxic;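 further: potency means the concentration at half of the fitted maximal effect; 0% = DMSO wells and -100% = cell-free medium wells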
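In this qHTS, HT-1080 cells depleted of IDH1 are exposed for 48 h at 37 °C to compound titrations. Toxicity is scored from CellTiter-Glo luminescence, with DMSO as full viability and medium alone as none.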
TDP1 cell CPT: DT40-hTDP1 cell growth loss with CPT | chicken DT40 Tdp1-/-;hTDP1 cells + 20 nM CPT, ATP luminescence, 48 h | actives 12% (n = 420,000) | Potency, µM (series often up to 46.2 µM), inactives show top-dose activity change, negative = growth inhibition, hits mostly inhibitors | AID 686979; further: potency means the concentration at half of the fitted maximal effect; nearly all actives have a fitted effect of over 55% in size
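Chicken DT40 Tdp1-/- cells stably complemented with human TDP1 were seeded at 400 cells/well in medium containing 20 nM camptothecin, exposed to pin-transferred compounds, and grown at 37 °C for at least 48 hr. Viability was read as ATP luminescence.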
* marks the source's active call; other numbers are inactive results; i = inactive; ? = inconclusive; nt = not tested or not shown. Unless noted, the call rests on the fitted dose curve; in most records, active means well fitted curve in the direction sought with a large enough effect; inconclusive means small, poorly fitted or top-dose-only effect, or another doubt; inactive means no such curve, though single readings can be large; an effect the other way counts as inactive or inconclusive. Unless noted, on the % scale 0 is the no-effect control and ±100 the full control effect.

SMILES	ELG1 DNA repair	IL-1B inflam inh	HT1080-NT tox	DT40 TDP1 no CPT	HT1080 IDH1KD tx	TDP1 cell CPT
CCOC(=O)c1sc(NC(=O)C2c3ccccc3Oc3ccccc32)c(C(=O)OCC)c1C	nt	nt	nt	-14.8%	nt	-15.1%
CC(=O)Nc1ccc(/C(C)=N/Nc2nc(Nc3ccccc3)nc(N3CCOCC3)n2)cc1	6.51µM*	-25.1	?	7.31µM*	?	5.17µM*
O=C(Nc1ccc(O)c(-c2nc3ccccc3o2)c1)c1ccc(Br)cc1	nt	nt	nt	-3.5%	nt	-4.6%
CC(=O)Nc1cccc(-c2ccnc3c2CC(C)(C(=O)Nc2cccc(Oc4ccccc4)c2)O3)c1 (stereo not drawn)	nt	-19.5	?	20.6µM*	?	16.4µM*
CC1=NN2C(=N)/C(=C\c3cc(C)n(Cc4ccccc4)c3C)C(=O)N=C2S1	?	-5.6	-4.5%	25.9µM*	-1.9%	-7.4%
CCNc1ccc(S(=O)(=O)N(C)C)cc1NCC(=O)Nc1ccc(F)c(Cl)c1	?	-8.2	-7.8%	20.6µM*	0.5%	11.6µM*
CCOc1ccc(C(=O)Nc2c(C(=O)N3CCN(c4ccccc4F)CC3)oc3ccccc23)cc1	nt	nt	nt	-17.9%	nt	?
COc1cc(OC)c(NS(=O)(=O)c2ccc(Cl)c(C(=O)OC(C)C(=O)N3CCCC3)c2)cc1Cl (stereo not drawn)	-18.5%	-1.9	-2.7%	20.6µM*	?	18.4µM*
COCCNC(=O)/C(C#N)=C/c1ccc(N2CCOCC2)o1	17.2%	-9.9	24.6%	4.9%	22.3%	-3.1%
Cc1ccc(C)c(S(=O)(=O)N2CCN(C(=O)C3CCN(c4ncnc5sc(C)c(C)c45)CC3)CC2)c1	?	?	5.3%	10.3µM*	-9.9%	14.6µM*
CCN(CC(=O)Nc1ccccc1C(F)(F)F)C(=O)CN1C(=O)NC(C)(c2ccccc2)C1=O (stereo not drawn)	13.1%	5.3	-6.8%	-5.6%	-3.8%	-4.5%
O=C(c1ccc(N2CCCCC2)c([N+](=O)[O-])c1)N1CCN(c2ccccn2)CC1	-27.3%	-7.3	6.6%	?	0.8%	-28.0%
CC(C)OC(=O)CN1C(=O)C(C)(C)Oc2ccc(C(=O)NC(C)(C)C)cc21	?	11.0	0.1%	-13.8%	4.8%	-27.1%
CCCCCCCCN1C(=O)[C@H](CC(=O)NCCc2ccccc2OC)C[C@@]2(C(=O)OCC)CCC=C12	nt	-4.3	-4.9%	?	?	?
O=S(=O)(c1ccc(-c2ccccn2)s1)N1CCC2(CC1)OCCO2	?	23.5	-2.7%	?	-4.0%	-3.5%
CCC1=NN(C(=O)c2ccc(Cl)cc2)C(O)(c2ccccc2)C1 (stereo not drawn)	-17.7%	-8.1	-11.9%	?	-8.4%	23.1µM*
CC1Cc2ccccc2N1C(=O)CSc1nn2c(=O)c(C(C)(C)C)nnc2s1 (stereo not drawn)	4.4%	-96.4*	?	?	?	?
CC1CCCN(CCOc2ccc3ccccc3c2Br)C1 (stereo not drawn)	22.9%	-215.8*	20.6µM*	?	18.4µM*	?
O=C1NN=C2CCCCCC12 (stereo not drawn)	nt	?	-1.5%	?	-5.9%	-8.3%
O=C(CCl)Nc1cccc(S(=O)(=O)NC2=NCCCCC2)c1	?	-99.3*	3.66µM*	5.17µM*	?	3.66µM*
CCN1/C(=C/c2ccc3cc(C)ccc3[n+]2CC)Sc2ccc3sccc3c21	nt	33.4	?	0.581µM*	0.92µM*	0.92µM*
CNc1nc(Oc2cccc(NC(C)=O)c2)c2sccc2n1	nt	5.7	-3.9%	-12.7%	-1.6%	?
COc1ccc(OC)c(NC(=O)COC(=O)c2c3c(nc4ccccc24)CCCC3)c1	11.6µM*	5.7	?	20.6µM*	?	23.1µM*
O=C(N/N=C/C=C\c1ccccc1[N+](=O)[O-])c1ccccn1	?	0.0	?	-26.1%	10.0%	?
CCc1cccc(NC(=O)C2CCCN(S(=O)(=O)c3cccnc3)C2)c1 (stereo not drawn)	-3.9%	8.1	-1.0%	14.6µM*	-4.2%	?
SMILES	ELG1 DNA repair	IL-1B inflam inh	HT1080-NT tox	DT40 TDP1 no CPT	HT1080 IDH1KD tx	TDP1 cell CPT
Cc1cccc(-n2c(=O)c3ccccc3n(Cc3ccccc3)c2=O)c1	nt	nt	nt	?	nt	23.1µM*
CCOC(=O)CC(=O)CSc1nc(-c2cccnc2)ccc1C#N	?	-5.7	16.0%	3.55µM*	27.9%	?
COc1cccc(CNC(=O)Cc2ccc(NC(=O)N3CCCCc4ccccc43)cc2)c1OC	nt	nt	nt	18.4µM*	nt	-10.5%
COc1ccccc1CC(=O)Nc1ccc2nc(Nc3cccc(Cl)c3)cc(C)c2c1	nt	nt	nt	16.4µM*	nt	20.6µM*
O=C(C1CCCN(S(=O)(=O)c2cccc3nonc23)C1)N1CCN(c2ccccc2)CC1 (stereo not drawn)	?	-50.6*	-4.4%	22.4µM*	-14.1%	?
COc1ccc(C(=O)N/C(=C/c2ccccc2F)C(=O)NCCN2CCOCC2)cc1OC	20.7%	-13.9	-7.8%	32.8%	-1.5%	-13.8%
Oc1ccc(C[C@@H]2CNC(=S)N2CCc2cc(C(F)(F)F)cc(C(F)(F)F)c2)cc1	-28.6%	0.2	4.6%	?	9.0%	?
CCn1nc(C)cc1C(=O)N1CCc2c([nH]c3ccccc23)C1c1cc(F)ccc1F (stereo not drawn)	?	?	?	?	23.1µM*	?
O=C(OCc1ccccc1)N1CCC2CC1c1cc(-c3ccccc3)ccc12 (stereo not drawn)	nt	2.5	0.5%	23.1µM*	5.0%	?
COc1ccccc1NC(=O)CN1C(=O)C(c2ccc(F)cc2)=NC12CCCCC2	nt	nt	nt	23.1µM*	nt	?
O=C(CNC(=O)c1ccc(Br)o1)NCCc1ccc(F)cc1	-4.7%	24.0	0.5%	11.2%	4.9%	-1.3%
CCn1c(SCC(=O)Nc2cc(C)on2)nc2c([nH]c3ccccc32)c1=O	13.0%	i	-5.5%	18.4µM*	-13.3%	?
O=C(NCc1nc2ccccc2[nH]1)C1=C[C@@H](C2CCCCC2)C[C@@H](OCCCCO)O1	?	-4.9	0.0%	14.6µM*	8.0%	20.6µM*

Screens (PubChem)
